Assay outcomes (PubChem)
AmpC detergent: AmpC beta-lactamase inhibition with detergent present; AmpC hydrolysis of nitrocefin, absorbance 480 nm, 0.01% Triton; AID 485294; P00811; actives 0.041% (n = 370,000); Potency, µM (top dose mostly 114 µM), without a hit: at the top dose activity change, negative = inhibition, hits mostly inhibitors;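 also: 0% = no-compound wells and -100% = no-enzyme wells; nearly all actives have a fitted effect of over 25% in size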
Target sequence (P00811 whole entry, looked up): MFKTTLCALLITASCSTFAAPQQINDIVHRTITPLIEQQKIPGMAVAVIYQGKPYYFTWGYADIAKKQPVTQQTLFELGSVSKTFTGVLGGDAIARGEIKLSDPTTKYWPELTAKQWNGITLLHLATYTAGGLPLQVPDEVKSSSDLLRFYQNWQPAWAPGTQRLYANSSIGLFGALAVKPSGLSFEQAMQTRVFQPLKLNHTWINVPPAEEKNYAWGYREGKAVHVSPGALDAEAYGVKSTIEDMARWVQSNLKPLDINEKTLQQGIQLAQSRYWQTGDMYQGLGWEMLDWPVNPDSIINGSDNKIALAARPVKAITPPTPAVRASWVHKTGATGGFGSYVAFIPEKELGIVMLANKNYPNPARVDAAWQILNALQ
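AmpC (5.3 nM in the dispensed reagent) in 20 mM phosphate pH 7.0 with 0.01% (detergent screen) or 0.0001% Triton X-100 was preincubated with compounds for 15 min at room temperature. Nitrocefin was then added from an 800 uM solution, and hydrolysis was followed at 480 nm.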
AmpC inh no detg: inhibitors of E. coli AmpC beta-lactamase without detergent | P00811 | AmpC nitrocefin hydrolysis, absorbance 480 nm, 0.0001% Triton | Potency, µM (doses to about 57.1 µM), for the others: at the top dose activity change, negative = inhibition, usual class: inhibitors | actives 0.52% (n = 330,000) | AID 485341;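 also: plate controls were no compound for no effect and no enzyme for full effect; nearly all actives have a fitted effect of over 20% in size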
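20 mM phosphate pH 7.0 + 0.01% (detergent screen) or 0.0001% Triton X-100; 5.3 nM AmpC reagent; cpd preinc 15 min RT; nitrocefin (800 uM stock) to start; A480 q20 s × 4 min; Activity was normalised to no-enzyme and no-compound control wells.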
Pf growth 48h: P. falciparum growth inhibition at 48 hours (one generation); AID 504832; actives 5.9% (n = 310,000); P. falciparum luciferase growth in erythrocytes, 48 h; Potency, µM (highest dose often 28.7 µM), for the others: top-dose activity change, negative = inhibition, most hits filed as inhibitors; also: % is scaled to controls: 0 for no effect and ±100 for the full control effect
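Luciferase-expressing P. falciparum in infected erythrocytes (2% hematocrit, 0.1% parasitemia final) in RPMI 1640/0.5% Albumax were exposed to compound for 48 hours at 37 C, 5% CO2; growth read as luminescence.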
SARS PLpro yeast: SARS-CoV PLP inhibition in yeast | S. cerevisiae expressing SARS-CoV PLpro, growth rescue | Potency, µM (series often up to 32.9 µM), inactives show at the top dose activity, positive = growth rescue, actives largely listed as activators | actives 0.19% (n = 330,000); calls by dose curve; also: 0% is about no effect; nearly all actives have a fitted effect of over 55% in size
Sm TGR block: S. mansoni TGR enzyme inhibition | actives 3% (n = 360,000) | AID 485364 | Potency, µM (titrated, usually from 114 µM), inactives show top-dose activity change, negative = inhibition, usual class: inhibitors | purified TGR, DTNB reduction, TNB absorbance 405 nm | Q962Y6; also: % is scaled to controls: 0 for no effect and ±100 for the full control effect; nearly all actives have a fitted effect of over 60% in size
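Kinetic colorimetric format: TGR-catalysed, NADPH-driven DTNB reduction monitored via TNB absorbance. Enzyme dispensed at 20 nM; compound exposure 15 min at room temperature before reaction start.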
Pf growth 96h: inhibits malaria parasite growth, 96 h; P. falciparum luciferase reporter growth, 96 h; Potency, µM (titrated, usually from 28.7 µM), for the others: at the highest dose activity change, negative = inhibition, usual class: inhibitors; actives 6.9% (n = 320,000); AID 504834; also: % is scaled to controls: 0 for no effect and ±100 for the full control effect
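Delayed-death screen, second-generation endpoint: infected erythrocytes, 2% hematocrit, 0.05% parasitemia final; 96 hours at 37 C, 5% CO2; luciferase detection reagent; luminescence decrease equals reduced growth.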
* marks the source's active call; other numbers are inactive results; i = inactive; ? = inconclusive; nt = no result given; [ ] = remark or other dose. Sampled rows, rich in hits. Any-hit rate of the full collection: about 12%. Unless noted, calls follow the shape of the dose curve; as a rule, active = well fitted curve in the direction sought with a large enough effect; inconclusive = small, poorly fitted or top-dose-only effect, or another doubt; inactive = no such curve, though single readings can be large; an effect the other way counts as inactive or inconclusive. Potency is read from the fitted curve at half-maximal effect.

SMILES	AmpC detergent	AmpC inh no detg	Pf growth 48h	SARS PLpro yeast	Sm TGR block	Pf growth 96h
Cc1ccccc1N(C(=O)c1cccs1)c1nc2ccccc2s1	-10.7%	-11.2%	nt	-15.5%	-1.9%	?
C#CCOCCOCCOCCNc1nc(N2CCN(C(=O)CCCCCCCCCCNC(=O)[C@@H](CCSC)n3cc(CCO)nn3)CC2)nc(N2CCN(C(=O)CCCCCCCCCCNC(=O)[C@@H]([C@H](C)O)n3cc(C)nn3)CC2)n1	-3.2%	228.6%	0.147µM*	9.2%	-23.8%	0.165µM*
CC(=O)N1CCc2ccccc2C1CC(=O)O (stereo not given)	-7.1%	-6.4%[2.29 µM]	22.6%	-1.2%	-1.6%	108.5%
CCc1c(C)[nH]c2ccc(C)cc2c1=O	?	-2.3%	1.65µM*	-5.7%	-2.9%	12.9%
CCc1ccc(CNC(=O)c2ccc3c(c2)nc2n3CCOC2)cc1	-3.1%	nt	nt	nt	2.6%	nt
COc1cccc(C(=O)N2CCCC(Nc3ccc(C)c(C)c3)C2)c1 (stereo not given)	4.7%	52.9%	-2.6%	2.8%	-0.4%	?
C=CC[C@H](CC(=O)NCCO)C(=O)N[C@@H](COC(=O)[C@@H](CC=C)Cc1ccc(F)cc1)Cc1ccccc1	nt	214.0%	nt	3.5%	nt	nt
Cc1nn(C(C)C(=O)O)c(=O)c2ccccc12 (stereo not given)	4.2%	-10.5%	28.8%	0.1%	20.7%	9.28µM*
COc1cc(/C=C(\C#N)c2nc3ccc(C)cc3[nH]2)ccc1OCc1ccc(C)cc1	6.6%	nt	nt	nt	7.5%	nt
Cc1cc(/C=C(\C#N)C(=O)Nc2ccc(F)cc2)c(C)n1-c1ccc(N2CCOCC2)c([N+](=O)[O-])c1	?	-19.2%	7.38µM*	2.1%	9.7%	nt
Nc1ccc(-c2ncc(-c3ccccc3)o2)cc1	10.0%	3.7%	9.28µM*	-2.6%	12.9%	?
CC(NS(=O)(=O)c1ccc2c(c1)CC(=O)N2C)c1ccccc1 (stereo not given)	2.9%	-2.0%	-10.7%	-0.9%	-8.5%	?
CC(C)Cn1c(=O)c2ccccc2n2c(CCC(=O)NCc3ccc(Cl)cc3)nnc12	-2.1%	nt	nt	nt	-0.5%	nt
CCN(CC)S(=O)(=O)c1ccc(N2CCOCC2)c(NC(=O)c2cc(-c3ccccn3)nc3ccccc23)c1	-1.1%	-9.4%	1.85µM*	-0.7%	-5.9%	8.28µM*
CC(C)Cn1c(N)c(C(=O)COC(=O)c2cc(-c3ccco3)nc3ccccc23)c(=O)n(C)c1=O	-9.9%	-11.2%	9.28µM*	0.2%	6.31µM*	-5.7%[5.75 µM]
O=C(c1nc2ccc(Cl)cn2c1CNCC[C@@H]1C[C@@H]2C=C[C@H]1C2)N1CCCCCCC1	-0.4%	47.4%	?	-0.2%	nt	13.8%
CCOC(=O)C1=C(C)NC(C)=C(C(=O)OCC)C1c1cn(-c2ccccc2)nc1-c1ccco1	-14.6%	-8.9%	4.65µM*	-0.1%	-23.9%	nt
COc1ccc(-c2nc(Cn3c(SCc4ccc(C)cc4)nc4ccncc43)c(C)o2)cc1OC	?	124.8%	nt	13.2%	?	?
Cc1cc(NC(=O)c2cccs2)cc(-c2nc3cc(Cl)ccc3o2)c1O	1.2%	nt	nt	nt	9.7%	nt
COc1ccc(C(=O)Nc2ccc(Cl)cc2F)cc1S(=O)(=O)N1CCCC1	1.5%	-18.0%	11.7µM*	1.1%	-3.3%	9.28µM*
C=CCOc1c(Cl)cc(C2NC(=O)NC(C)=C2C(=O)OC)cc1Cl (stereo not given)	-2.4%	-13.6%	9.28µM*	-0.5%	-3.6%	nt
COc1cccc(NC(=O)c2ccc(CN3CCN(c4ccccc4)CC3)cc2)c1	?	-19.0%	11.7µM*	-11.4%	-4.0%	41.1%
COCCNC(=O)c1c(NC(=O)Cc2coc3cc(C)ccc23)sc2c1CCCC2	-6.7%	nt	nt	nt	-1.7%	nt
CC(OC(=O)c1ccc(S(=O)(=O)N(C)c2ccccc2)cc1)C(=O)NCCC1=CCCCC1 (stereo not given)	-8.4%	0.2%	1.3%	11.8%	-8.1%	-8.1%
Cc1ccc(CNC(=O)CSc2c3c(nc4cc(Cl)ccc24)CCCC3)o1	-10.1%	-19.4%	14.7µM*	-18.1%	8.91µM*	-3.9%
COc1cc2c(cc1OC)-c1c(OC)c(OC)cc3c1C(C2)N(C)CC3 (stereo not given)	?	12.5%	4.15µM*	2.6%	?	126.4%
CN(C1CCCCC1)S(=O)(=O)c1ccc2c(c1)c(=O)c(C(=O)NCCCN1CCCC1)cn2C	-2.6%	-6.6%	nt	-8.1%	0.8%	13.1µM*
